H9c2 protect: cardioprotection against H2O2-induced cell death, primary screen, uHTS, H9c2 cells, ATPLite luminescence. actives 0.63% (n = 360,000). protection from H2O2 cell death, % at 20 µM. H9c2 cardiomyocytes, H2O2 injury protection, 2 h. AID 588492, 2011;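 active = compounds giving at least 50% protection of heart cells from peroxide-induced death in the single-dose screen, raw or plate-pattern-corrected value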
NTR1 ag: agonists of human NTR1, primary screen, imaging, U2OS cells, beta-arrestin-GFP, high content; actives 0.17% (n = 330,000); Neurotensin receptor type 1 (Homo sapiens), P30989; activation, % at 20 µM; NTR1-U2OS beta-arrestin-GFP spot imaging, agonist mode;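 active = activation at or above 40% of the spot to cytoplasm intensity ratio, with at least 20 cells analyzed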
Target sequence (P30989 whole entry, looked up): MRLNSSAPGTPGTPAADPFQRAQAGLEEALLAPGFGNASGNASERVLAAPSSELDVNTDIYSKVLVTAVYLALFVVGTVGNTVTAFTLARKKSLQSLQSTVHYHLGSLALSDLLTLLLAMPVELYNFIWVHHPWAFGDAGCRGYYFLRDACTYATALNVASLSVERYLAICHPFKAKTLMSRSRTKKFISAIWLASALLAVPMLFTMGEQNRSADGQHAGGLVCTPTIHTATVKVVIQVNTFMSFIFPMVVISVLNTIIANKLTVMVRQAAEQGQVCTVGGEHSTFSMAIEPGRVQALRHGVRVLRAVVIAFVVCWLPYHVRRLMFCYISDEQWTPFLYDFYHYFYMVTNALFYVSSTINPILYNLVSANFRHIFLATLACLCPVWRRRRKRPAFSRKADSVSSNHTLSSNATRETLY
UBC9 SUMO inh: inhibitors of in vitro SUMOylation cascade, primary screen, biochemical, HTRF, uHTS; SUMO-conjugating enzyme UBC9 (Homo sapiens), P63279; HTRF SUMOylation assay, SAE1/SAE2 + UBC9; inhibition, % at 35 µM; actives 0.36% (n = 290,000); AID 2006, 2009; in the data active = inhibition above about 50%, passing the limit was not always enough
Target sequence (P63279 whole entry, looked up): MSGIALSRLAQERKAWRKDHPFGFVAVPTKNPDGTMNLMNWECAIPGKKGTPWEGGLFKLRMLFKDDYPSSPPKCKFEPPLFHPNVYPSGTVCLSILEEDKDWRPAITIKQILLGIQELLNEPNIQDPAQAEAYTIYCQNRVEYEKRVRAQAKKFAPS
ALR inh: inhibitors of human ALR sulfhydryl oxidase, primary screen, biochemical, H2O2 detection, HRP-luminol luminescence, single point; FAD-linked sulfhydryl oxidase ALR (Homo sapiens), P55789; purified ALR, DTT oxidation; inhibition, % (test concentration not listed); actives 3.8% (n = 290,000);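 active = mean replicate inhibition above about 79%, with every replicate also reaching it, limit read from the data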
Numbers stand for hits. Only some compounds are listed: those with a hit (about 3.9% of all), similar ones and a draw of the others.

For CN(CCO)c1ccc(C(C(=O)c2ccccc2)c2ccc(N(C)CCO)cc2)cc1 the results were H9c2 protect inactive, NTR1 ag inactive and ALR inh 91.
O=C(CN1CCOCC1)NN1CC(=O)N(c2ccc(Cl)cc2)CC1=O was read as H9c2 protect inactive, NTR1 ag inactive, UBC9 SUMO inh inactive and ALR inh inactive.
`Cc1ccc(NCc2nc3ccccc3n2C)cc1` gave H9c2 protect inactive, NTR1 ag inactive, UBC9 SUMO inh inactive and ALR inh inactive.
Screening OCn1ncn(-c2ccccc2)c1=S returned H9c2 protect inactive, NTR1 ag inactive, UBC9 SUMO inh inactive and ALR inh 92.
`CCN(CC)CCNS(=O)(=O)c1ccc(C(=O)NN)cc1` gave H9c2 protect inactive, NTR1 ag inactive, UBC9 SUMO inh inactive and ALR inh 98.
For CCOc1cc(/C=N/n2cnnc2)ccc1O the results were H9c2 protect inactive, NTR1 ag inactive, UBC9 SUMO inh inactive and ALR inh 99.2.
For Nc1nc(C2CC2)c(Sc2sc(N)nc2C2CC2)s1 the results were H9c2 protect inactive, NTR1 ag inactive, UBC9 SUMO inh inactive and ALR inh 99.0.
CC(C)CN1CCN(Cc2cccc3nccnc23)CC1CCO (configuration not stated) was read as H9c2 protect inactive, NTR1 ag inactive, UBC9 SUMO inh inactive and ALR inh inactive.
For C/C(=N\NS(=O)(=O)c1ccc(Cl)cc1)c1ccc(O)cc1 the results were H9c2 protect inactive, NTR1 ag inactive, UBC9 SUMO inh inactive and ALR inh 95.7.
`COC(=O)c1ccc2nc(-c3ccc(S(C)(=O)=O)cc3)cn2c1` gave H9c2 protect inactive, NTR1 ag inactive, UBC9 SUMO inh inactive and ALR inh inactive.
For O=C(CN1CCCCC1)N1CCCc2ccccc21 the results were H9c2 protect inactive, NTR1 ag inactive, UBC9 SUMO inh inactive and ALR inh inactive.
For CC(=O)c1ccc(NC(=S)Nc2ccc3[nH]c(=O)[nH]c3c2)cc1 the results were H9c2 protect inactive, NTR1 ag inactive, UBC9 SUMO inh inactive and ALR inh inactive.
For Cc1cccc(Nc2nc(-c3cccs3)cs2)n1 the results were H9c2 protect inactive, NTR1 ag inactive, UBC9 SUMO inh inactive and ALR inh 94.
`Cc1cc(C)c(S(=O)(=O)Nc2ccc(O)cc2)c(C)c1` gave H9c2 protect inactive, NTR1 ag inactive, UBC9 SUMO inh inactive and ALR inh 99.
Cc1ccc(N2CC(=O)N(NC(=O)CN3CCN(c4ccccc4)CC3)CC2=O)cc1 was read as H9c2 protect inactive, NTR1 ag inactive, UBC9 SUMO inh inactive and ALR inh 84.9.
`O=C(CSC1=NC(=O)C(c2ccccc2)C(=O)N1)Nc1cccc(Cl)c1` (configuration not stated) gave H9c2 protect inactive, NTR1 ag inactive, UBC9 SUMO inh inactive and ALR inh 98.
For CCc1cccc(C)c1NC(=O)COC(=O)c1c2c(nc3ccccc13)/C(=C\c1cccs1)CCC2 the results were H9c2 protect inactive, NTR1 ag inactive, UBC9 SUMO inh inactive and ALR inh inactive.
For C[C@H](CO)N1C[C@H](C)[C@@H](CN(C)C(=O)Nc2ccc3c(c2)OCO3)Oc2c(NC(=O)Nc3ccc(C(F)(F)F)cc3)cccc2C1=O the results were H9c2 protect 86, NTR1 ag inactive and ALR inh inactive.
O=C1CC(NNC(=O)c2cccc(F)c2)C(=O)N1 (configuration not stated) was read as H9c2 protect inactive, NTR1 ag inactive, UBC9 SUMO inh inactive and ALR inh 92.2.
Screening COc1ccc(-[n+]2c(C)cc(/C=C3\Sc4ccccc4N3C)cc2C)cc1 returned H9c2 protect inactive, NTR1 ag inactive, UBC9 SUMO inh inactive and ALR inh 94.9.
For Cc1c(NC(=O)CN2CCN(c3ccc([N+](=O)[O-])cc3)CC2)c(=O)n(-c2ccccc2)n1C the results were H9c2 protect inactive, NTR1 ag inactive, UBC9 SUMO inh inactive and ALR inh inactive.
NC(=O)N/N=C/c1cccc(C(F)(F)F)c1 was read as H9c2 protect inactive, NTR1 ag inactive, UBC9 SUMO inh inactive and ALR inh inactive.
O=C(Nc1ccc2c(c1)CCC2)C1CCCN(c2ncccn2)C1 (configuration not stated) was read as H9c2 protect inactive, NTR1 ag inactive, UBC9 SUMO inh inactive and ALR inh inactive.
Screening CCOc1ccc2nc(CN3CCN(Cc4ccccc4OCC)C(CCO)C3)ccc2c1 (configuration not stated) returned H9c2 protect inactive, NTR1 ag inactive, UBC9 SUMO inh inactive and ALR inh inactive.
Screening COc1ccc2cc3cc(C(=O)NCc4cccs4)oc3nc2c1 returned H9c2 protect inactive, NTR1 ag inactive and UBC9 SUMO inh inactive.
For COc1ccc(-c2csc(C)n2)cc1OC the results were H9c2 protect inactive, NTR1 ag inactive, UBC9 SUMO inh inactive and ALR inh inactive.
For O=C(c1ccccc1F)N1CCN(S(=O)(=O)c2ccc(S(=O)(=O)N3CCCCC3)cc2)CC1 the results were H9c2 protect inactive, NTR1 ag inactive, UBC9 SUMO inh inactive and ALR inh inactive.
`CN(C)C(=O)NC1CCCCCCCCCCC1` gave H9c2 protect inactive, NTR1 ag inactive, UBC9 SUMO inh inactive and ALR inh inactive.
For COc1cc([C@@H]2Oc3cc(C4Oc5cc(O)cc(O)c5C(=O)[C@H]4O)ccc3O[C@H]2CO)ccc1O (some centres not stated) the results were H9c2 protect inactive and ALR inh 99.
`CSCCC(NS(=O)(=O)c1ccccc1)C(=O)OCc1nc2ccsc2c(=O)[nH]1` (configuration not stated) gave H9c2 protect inactive and NTR1 ag inactive.
For CCOC(=O)c1ccc(NCc2nc3ccccc3n2C)cc1 the results were H9c2 protect inactive, NTR1 ag inactive, UBC9 SUMO inh inactive and ALR inh inactive.
Screening Cc1ccc(NS(=O)(=O)c2cn(C)cn2)cc1 returned H9c2 protect inactive, NTR1 ag inactive, UBC9 SUMO inh inactive and ALR inh inactive.
`Cc1ccc(N/N=C(\C#N)C(N)=S)cc1C` gave H9c2 protect inactive, NTR1 ag inactive and UBC9 SUMO inh inactive.
Screening Cc1ccccc1NC(=O)CSc1nc2cc3c(cc2cc1C)CCC3 returned H9c2 protect inactive, NTR1 ag inactive, UBC9 SUMO inh inactive and ALR inh inactive.
Screening CC(C)c1ccc(/C=N/Nc2ccc(C(=O)O)cc2)cc1 returned H9c2 protect inactive, NTR1 ag inactive, UBC9 SUMO inh inactive and ALR inh 98.2.
`Cc1cc(C)cc(Oc2coc3c(CN(C)C)c(O)ccc3c2=O)c1` gave H9c2 protect inactive, NTR1 ag inactive, UBC9 SUMO inh 51.3 and ALR inh inactive.
For O=C(O)c1cccc(-n2cccc2/C=C2/NC(=O)N(c3ccc(Cl)cc3)C2=O)c1 the results were H9c2 protect inactive and UBC9 SUMO inh 90.0.

Screening data as filed in PubChem BioAssay.
